In PubChem BioAssay one finds z-score and composite z-score data, which are given here for 11 compounds.

The source made the active and inactive calls. Unless noted, no rule for the calls is given here.

Test [1] in a line: HepG2 liver cancer cell viability effects, profiling panel, resazurin fluorescence, 24 h, PK04 Diversity Set (AID 1172). Also: test concentration not given here. As to conditions: higher = more signal.
A short description of test [2]: basal S. cerevisiae growth modulation, no modifier, primary screen, OD600, strain BY4716, 24 h, basal condition (AID 1173). The conditions noted are these: OD600, 24 h, higher = more signal, called active from +8 up or from −8 down.
Test [3] in a line: MM1S myeloma cell viability, profiling panel, resazurin fluorescence, basal, 24 h, PK04 Diversity Set (AID 1174). Also: test concentration not given here. As to conditions: higher = more signal, called active from +8 up or from −8 down.
Test [4] addresses Dihydroorotate dehydrogenase (quinone), mitochondrial (Plasmodium falciparum (isolate 3D7)) (UniProt Q08210). The test is described as follows: PfDHODH enzyme inhibitors, primary screen, biochemical, C-terminal His tag, absorbance 600 nm (AID 1175).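 Also: recombinant parasite enzyme with a five histidine tag at its C terminus; test concentration not given here.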 The conditions noted are these: DCIP absorbance 600 nm, higher = more signal, called active from +8 up or from −8 down.
A short description of test [5]: P. aeruginosa biofilm formation inhibitors, primary screen, strain PAO1, LB-PBS medium, absorbance 600 nm (AID 1176). Also: test concentration not given here. The conditions noted are these: P. aeruginosa PAO1 growth/biofilm, A600, 12 h; higher = more signal.
Test [6] is described as follows: S. cerevisiae RM11-1a growth modifiers, primary screen, strain RM11-1a, OD600, basal, 24 h (AID 1177).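 Also: cultures grown under basal conditions with no added stressor; test concentration not given here.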 As to conditions: OD600, 24 h, higher = more signal, called active from +8 up or from −8 down.
Test [7] is described as follows: E. coli acrAB mutant growth effects, primary screen, E. coli filamentation inducers, strain DRC39, OD650, 24 h (AID 1178).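 Also: growth measured as culture turbidity by optical density at 650 nm; test concentration not given here.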 The conditions noted are these: higher = more signal, called active from +8 up or from −8 down.
The nature of test [8]: E. coli acrAB mutant growth effects, primary screen, E. coli filamentation inducers, strain DRC39, OD650, 48 h (AID 1179).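 Also: screen aims at cell division blockers that make cells filament.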 As to conditions: E. coli DRC39 delta-acrAB growth, higher = more signal, called active from +8 up or from −8 down.
The nature of test [9]: RPMI8226 myeloma cell viability, profiling panel, resazurin fluorescence, basal, 24 h, PK04 Diversity Set (AID 1180).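 Also: RPMI8826 multiple myeloma cell line at 5000 cells per well; test concentration not given here.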 The conditions noted are these: higher = more signal.
The target in test [10] is E3 ubiquitin-protein ligase XIAP (Homo sapiens) (UniProt P98170). The test is described as follows: XIAP binders, primary screen, biophysical, small-molecule microarray, fluorescence 635 nm (AID 1181).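 Also: score merges 667 nm emission and signal to noise over triplicate slides.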 As to conditions: small-molecule microarray binding, higher = more signal.
Sequence of E3 ubiquitin-protein ligase XIAP (Homo sapiens) (P98170 whole entry, looked up): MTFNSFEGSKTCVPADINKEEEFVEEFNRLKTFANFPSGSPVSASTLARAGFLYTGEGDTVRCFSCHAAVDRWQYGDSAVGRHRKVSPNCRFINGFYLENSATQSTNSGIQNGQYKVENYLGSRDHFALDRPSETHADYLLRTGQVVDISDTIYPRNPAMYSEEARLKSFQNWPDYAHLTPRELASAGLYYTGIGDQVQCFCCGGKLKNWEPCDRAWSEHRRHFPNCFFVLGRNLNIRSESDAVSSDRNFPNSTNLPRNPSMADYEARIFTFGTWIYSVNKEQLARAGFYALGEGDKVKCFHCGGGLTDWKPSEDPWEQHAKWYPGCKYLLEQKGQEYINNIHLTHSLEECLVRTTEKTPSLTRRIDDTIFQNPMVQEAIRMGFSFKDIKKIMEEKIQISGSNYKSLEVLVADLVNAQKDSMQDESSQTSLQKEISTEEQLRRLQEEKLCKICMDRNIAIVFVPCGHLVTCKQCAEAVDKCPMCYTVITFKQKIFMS

Sequence of Dihydroorotate dehydrogenase (quinone), mitochondrial (Plasmodium falciparum (isolate 3D7)) (Q08210 whole entry, looked up): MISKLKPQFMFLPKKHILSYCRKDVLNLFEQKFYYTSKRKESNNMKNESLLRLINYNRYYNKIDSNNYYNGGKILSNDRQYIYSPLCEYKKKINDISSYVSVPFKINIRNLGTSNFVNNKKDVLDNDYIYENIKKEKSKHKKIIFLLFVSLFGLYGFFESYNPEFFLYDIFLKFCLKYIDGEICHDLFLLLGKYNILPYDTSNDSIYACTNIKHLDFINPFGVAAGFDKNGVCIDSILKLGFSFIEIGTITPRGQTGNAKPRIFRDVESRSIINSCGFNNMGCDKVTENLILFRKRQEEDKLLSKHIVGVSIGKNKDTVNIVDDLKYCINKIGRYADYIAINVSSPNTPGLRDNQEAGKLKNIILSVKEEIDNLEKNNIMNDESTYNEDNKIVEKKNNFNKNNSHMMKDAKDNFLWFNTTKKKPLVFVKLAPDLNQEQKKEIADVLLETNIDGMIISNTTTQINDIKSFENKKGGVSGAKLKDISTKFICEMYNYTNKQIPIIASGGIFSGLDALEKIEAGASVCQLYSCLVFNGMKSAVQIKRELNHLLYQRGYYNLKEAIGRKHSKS

For `COC(=O)[C@@]1(Cc2ccc(F)cc2)[C@H]2c3cc(C(=O)N(C)C)n(CCSCCO)c3C[C@H]2CN1C(=O)c1ccccc1`, the z-score is -0.234 in test [1]; -0.0857 (inactive) in test [2]; -0.42 (inactive) in [3]; 0.399 (inactive) in test [5]; 0.0891 (inactive) in test [6]; -0.514 (inactive) in test [7]. In addition, the results for the z-score in test [8] and in test [9] were -0.32 (inactive) and -0.107, respectively. Besides, the composite z-score in test [4] is -0.467 (inactive); in [10], -0.234.
On to `C=CCC(OC(C)=O)[C@@H]1[C@@H](N(Cc2ccc(-c3cccc(C(F)(F)F)c3)o2)C(=O)c2cccc3ccccc23)c2cc(OCCCO)ccc2N1C(=O)c1ccc(-c2ccccc2)cc1` (stereo not given in full), for which the z-score is -1.02 in test [1]; -0.0033 (inactive) in test [2]; -1.1 (inactive) in test [3]; -0.416 (inactive) in test [5]; 0.0679 (inactive) in test [6]; 0.147 (inactive) in test [7]. The z-score in [8] was -0.241 (inactive); in [9], -0.851. The composite z-score in test [4] is 0.821 (inactive); in test [10] it was -0.031.
For the compound `CC[C@@H]1[C@@H]2C3C(=O)N(CC)C(=O)C3CC(=O)[C@@H]2[C@H](c2ccc(C)cc2)N1S(=O)(=O)c1ccc(C)cc1` (stereo not given in full), the z-score is -0.107 in test [1]; -1.67 (inactive) in test [2]; -1.27 (inactive) in test [3]; 0.409 (inactive) in test [5]; -1.13 (inactive) in [6]; 0.694 (inactive) in test [7]. Besides, the values for the z-score in test [8] and in test [9] were 1.26 (inactive) and 0.887, respectively. The figures for the composite z-score in test [4] and in [10] were -0.415 (inactive) and -0.0962, respectively.
As for `COC(=O)[C@@]1(Cc2ccc(OC)cc2)[C@H]2c3cc(C(=O)N4CCCC4)n(Cc4ccc(C)o4)c3C[C@H]2CN1C(=O)c1ccccc1`, the z-score in [1] is -6.47; in test [2] it was -8.36 (active); in [3] it was -9.97 (active); in [5], 0.411 (inactive); in test [6] it was -1.57 (inactive); in test [7], 0.0254 (inactive). Moreover, the values for the z-score in [8] and in test [9] were -0.726 (inactive) and -7.27, respectively. Besides, the composite z-score is -1.53 (inactive) in test [4] and 0.402 in test [10].
With `CC(C)N1C(=O)c2ccccc2[C@](C)(C(=O)O)[C@@H]1c1ccc(CO)cc1`, the z-score in [1] is 0.536; in test [2] it was -0.942 (inactive); in [3] it was -0.0713 (inactive); in test [5], 0.332 (inactive); in test [6], 0.595 (inactive); in test [7], 0.0212 (inactive). Also, the results for the z-score in [8] and in [9] were 0.421 (inactive) and 0.125, respectively. In addition, the figures for the composite z-score in test [4] and in test [10] were -0.218 (inactive) and 0.0767, respectively.
As to `NCCCCCCNC(=O)[C@H]1C[C@H]2C(=O)N3CCC[C@H]3C(=O)N2[C@H]1c1ccc(O)cc1`, the z-score is -0.541 in test [1]; -0.438 (inactive) in test [2]; -0.431 (inactive) in test [3]; -0.0059 (inactive) in test [5]; -1.09 (inactive) in test [6]; 0.0967 (inactive) in [7]. Besides, the z-score in [8] is -0.676 (inactive); in [9], -0.508. In addition, the composite z-score in [4] is -0.245 (inactive); in test [10], -0.223.
On to `COCCOC(=O)N1C(=O)[C@@]2(c3cc(C#Cc4ccc(OC)cc4)ccc31)[C@H](C(=O)N1CCc3cc(OC)c(OC)cc3C1)[C@H]1C(=O)O[C@H](c3ccccc3)[C@H](c3ccccc3)N1[C@@H]2c1ccc(OCCO)cc1`, for which the z-score in [1] was -0.562; in test [2], 1.39 (inactive); in test [3], -0.12 (inactive); in test [5] it was 1.27 (inactive); in test [6], 2.92 (inactive); in test [7], -0.997 (inactive). Further, the z-score in test [8] was -1.19 (inactive); in test [9] it was 0.54. Also, the composite z-score in [4] is -0.0739 (inactive); in [10], 0.365.
Turning to `[N-]=[N+]=NCc1ccccc1C[C@@]1(C(=O)NCCN2CCOCC2)N=C(c2ccc(OCCCO)cc2)O[C@@H]1c1ccccc1CN=[N+]=[N-]`, the z-score was -0.709 in test [1]; 0.326 (inactive) in [2]; -0.982 (inactive) in test [3]; 1.13 (inactive) in test [5]; 1.15 (inactive) in test [6]; 0.585 (inactive) in [7]. In addition, the z-score in test [8] was 0.239 (inactive); in test [9] it was -0.971. The values for the composite z-score in test [4] and in [10] were 1.06 (inactive) and 0.0905, respectively.
`COCC1=C([C@H](O)CCc2ccccc2)[C@H](CO)[C@@H]2C(=O)N(C)C(=O)[C@@H]2C1`: the z-score in [1] was -0.548; in test [2] it was -1.66 (inactive); in test [3] it was 0.244 (inactive); in [5] it was 0.908 (inactive); in test [6], 0.1 (inactive); in [7], 2.16 (inactive). The figures for the z-score in test [8] and in [9] were 1.65 (inactive) and 0.544, respectively. The composite z-score in test [4] was -0.0291 (inactive); in test [10], -0.353.
Take `CC(C)CCC[C@@H](C)[C@H]1CC[C@@]2(C)C3=C(CC[C@]12C)[C@@]1(C)CC[C@H](OC(=O)c2ccc(N)cc2)C(C)(C)C1CC3` (stereo not given in full): the z-score in [1] is -0.322; in test [2], -0.863 (inactive); in test [3] it was 0.467 (inactive); in test [5], 0.589 (inactive); in test [6] it was -2.11 (inactive); in test [7], 0.965 (inactive). In addition, the values for the z-score in test [8] and in test [9] were 1.16 (inactive) and 0.826, respectively. Besides, the composite z-score was -2.03 (inactive) in test [4] and 0.45 in test [10].
As for `COc1ccc(C(=O)Nc2ccc(CN3C(=O)[C@@]4(O[C@@H](CC(=O)N5Cc6ccccc6C[C@H]5CO)[C@H]([Si](C)(C)c5ccc(OC)cc5)[C@H]4C)c4ccccc43)cc2)cc1`, the z-score was 0.473 in test [1]; -0.273 (inactive) in [2]; -1.66 (inactive) in test [3]; 0.896 (inactive) in test [5]; 1.23 (inactive) in test [6]; 0.704 (inactive) in test [7]. In addition, the z-score in test [8] is 0.241 (inactive); in test [9], -1.04. Further, the composite z-score in [4] is -3.48 (inactive); in test [10], -0.127.
